Data taken from PubChem BioAssay AID1159580 (chemical genetic matrix, 2015).
Values joined by “and” are separate entries in the source; they are usually repeats but may differ in a detail not shown here. Identical values can stand only once. About 2,000 (36%) of roughly 5,500 compounds were called active. About 18% were inconclusive and are not listed. Rule as the data show it: active = normalized growth mostly below about 0.91 (no sharp cut-off); inconclusive = no clear call, values can overlap the other calls; inactive = mostly above about 0.92. This is one part of the list.

Test: chemical genetic growth profiling, strain panel (AID 1159580);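 also: tested at 20 µM; growth read once vehicle control cultures reached saturation at 30 °C; 1 = growth at the plate median or of vehicle wells; lower values mean less growth of the strain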
Conditions: S. cerevisiae deletion strains, growth OD

Measured: normalized growth

CC(C)(S)[C@@H](N)C(=O)O
inactive: locus YAL013W, strain DEP1, active compounds read low 1.02 | locus YAL021C, strain ccr4, active compounds read low 1.01 | locus YAL026C, strain drs2, active compounds read low 1.01 | locus YAL030W, strain snc1, active compounds read low 1.01 | locus YBL061C, strain skt5, active compounds read low 1 | locus YBR009C, strain hhf1, active compounds read low 0.992 | locus YBR021W, strain FUR4, active compounds read low 1.03 | locus YBR023C, strain chs3, active compounds read low 1.01 | locus YBR171W, strain sec66, active compounds read low 1.01 | locus YBR229C, strain ROT2, active compounds read low 1.01 | locus YBR231C, strain swc5, active compounds read low 1 | locus YBR279W, strain paf1, active compounds read low 0.997 | locus YCL011C, strain gbp2, active compounds read low 1 | locus YCL016C, strain dcc1, active compounds read low 1 | locus YCL029C, strain bik1, active compounds read low 0.991 | locus YCL061C, strain MRC1, active compounds read low 1.01 | locus YCL069W, strain vba3, active compounds read low 0.993 | locus YCR088W, strain abp1, active compounds read low 1.01 | locus YDL005C, strain med2, active compounds read low 0.995 | locus YDL035C, strain GPR1, active compounds read low 1.01 | locus YDL040C, strain nat1, active compounds read low 1 | locus YDL074C, strain BRE1, active compounds read low 1.03 | locus YDL101C, strain DUN1, active compounds read low 1.03 | locus YDL134C, strain PPH21, active compounds read low 1.01 | locus YDL185W, strain tfp1, active compounds read low 0.988 | locus YDL192W, strain arf1, active compounds read low 0.984 | locus YDR001C, strain nth1, active compounds read low 1 | locus YDR069C, strain doa4, active compounds read low 0.997 | locus YDR101C, strain arx1, active compounds read low 0.986 | locus YDR137W, strain rgp1, active compounds read low 1.05 | locus YDR150W, strain NUM1, active compounds read low 1.01 | locus YDR159W, strain sac3, active compounds read low 0.994 | locus YDR162C, strain NBP2, active compounds read low 1 | locus YDR195W, strain ref2 0.997 | locus YDR297W, strain sur2, active compounds read low 1.01 | locus YDR318W, strain mcm21, active compounds read low 0.994 | locus YDR334W, strain swr1, active compounds read low 1.01 | locus YDR335W, strain msn5, active compounds read low 0.986 | locus YDR388W, active compounds read low 0.991 | locus YDR392W, strain spt3, active compounds read low 0.96 | locus YDR502C, strain sam2, active compounds read low 0.996 | locus YEL003W, strain gim4, active compounds read low 0.995 | locus YEL037C, strain rad23, active compounds read low 1 | locus YEL061C, strain CIN8 (second series), active compounds read low 0.995 | locus YEL061C, strain CIN8, active compounds read low 1.01 | locus YER015W, strain faa2, active compounds read low 1.01 | locus YER016W, strain bim1, active compounds read low 0.994 | locus YER110C, active compounds read low 0.989 | locus YER111C, strain swi4, active compounds read low 1.01 | locus YER155C, strain BEM2 (second series), active compounds read low 0.985 | locus YER155C, strain BEM2, active compounds read low 1.01 | locus YER167W, strain BCK2, active compounds read low 1.01 | locus YFR010W, strain ubp6, active compounds read low 0.998 | locus YGL078C, strain dbp3, active compounds read low 0.991 | locus YGL086W, strain mad1, active compounds read low 0.995 | locus YGL167C, strain pmr1, active compounds read low 1 | locus YGL173C, strain kem1, active compounds read low 1 | locus YGL227W, strain vid30, active compounds read low 0.992 | locus YGL240W, strain doc1, active compounds read low 1.01 | locus YGL248W, strain PDE1, active compounds read low 1.02 | locus YGL253W, strain hxk2, active compounds read low 0.993 | locus YGR135W, strain pre9, active compounds read low 0.989 | locus YGR252W, strain gcn5, active compounds read low 1.01 | locus YHR013C, strain ard1, active compounds read low 1 | locus YHR027C, strain rpn1, active compounds read low 1.03 | locus YHR030C, strain SLT2, active compounds read low 1.01 and 0.999 | locus YHR079C, strain IRE1 (second series), active compounds read low 0.987 | locus YHR079C, strain IRE1, active compounds read low 0.982 | locus YHR094C, strain hxt1, active compounds read low 0.986 | locus YHR129C, strain ARP1, active compounds read low 1.01 | locus YHR142W, strain chs7, active compounds read low 1.01 | locus YHR200W, strain rpn10, active compounds read low 1 | locus YIL066C, strain RNR3, active compounds read low 1.01 | locus YIL073C, strain SPO22, active compounds read low 0.975 | locus YIL125W, strain kgd1, active compounds read low 0.997 | locus YIR030C, strain dcg1, active compounds read low 0.989 | locus YJL092W, strain hpr5, active compounds read low 1 | locus YJL095W, strain BCK1 (second series), active compounds read low 1 | locus YJL095W, strain BCK1, active compounds read low 1.05 and 1 | locus YJL115W, strain asf1, active compounds read low 0.995 | locus YJL129C, strain trk1, active compounds read low 0.987 | locus YJL134W, strain LCB3, active compounds read low 1.01 | locus YJL154C, strain vps35, active compounds read low 0.994 | locus YJL164C, strain tpk1, active compounds read low 1.01 | locus YJL166W, strain qcr8, active compounds read low 1.01 | locus YJL168C, strain set2, active compounds read low 0.999 | locus YJL187C, strain SWE1 (second series), active compounds read low 1.01 | locus YJL187C, strain SWE1, active compounds read low 1
